Reference: PubChem BioAssay (NCATS)
Several values for one entry are separate records, joined by “and”; a condition that tells them apart may be missing. Identical values can stand only once. Inconclusive results are not listed. Activity calls are given as the source filed them. The call rests on the fitted dose curve; in most records, active means well fitted curve in the direction sought with a large enough effect; inconclusive means small, poorly fitted or top-dose-only effect, or another doubt; inactive means no such curve, though single readings can be large or run the other way.

Test: qHTS Assay for Identifying Gametocytocidal Compounds (AID 743244);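 on max response: actives lower the fluorescent signal which means gametocytes are killed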
Settings: P. falciparum 3D7 stage III-V gametocytes, alamarBlue, 72 h; max response: active compounds read low
Method in brief: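 In this qHTS viability screen, late-stage 3D7 gametocytes are incubated with compound for 72 h, then with alamarBlue for 24 h; reduced resorufin fluorescence marks killing.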
On the % scale 0 is the no-effect control and ±100 the full control effect; potency means the concentration at half of the fitted maximal effect.

| Compound | Potency | max response |
| --- | --- | --- |
| CCN(CC)C(=O)[C@@H]1C=C2c3cccc4[nH]cc(c34)C[C@H]2N(C)C1 | 63.1 µM (active) |  |
| C[C@H](N)C(=O)c1ccccc1 |  | 39.4% (inactive) and -13% (inactive) |
| COc1cc(CC(C)N)cc(OC)c1OC (stereo unspecified) |  | 4.71% (inactive) |
| O=C1Nc2ccc(Cl)cc2C(c2ccccc2)=NC1O (stereo unspecified) |  | 6.98% (inactive) and -4.42% (inactive) |
| COC1CC(=C(c2cccs2)c2cccs2)C[N+](C)(C)C1 (stereo unspecified) | 8.91 µM (active) |  |
| C[C@@H](N)[C@@H](O)c1ccccc1 |  | 12.7% (inactive) |
| O=[N+]([O-])O[C@H]1CO[C@H]2[C@@H]1OC[C@H]2O[N+](=O)[O-] |  | 30.8% (inactive) |
| CCN[C@@H](C)Cc1cccc(C(F)(F)F)c1 |  | 13.9% (inactive) |
| Cc1nnc2n1-c1ccc(Cl)cc1C(c1ccccc1Cl)=NC2 |  | -0.695% (inactive) |
| COc1ccc2c3c1O[C@H]1[C@H](O)CC[C@H]4[C@@H](C2)N(C)CC[C@@]341 |  | -0.489% (inactive) |
| CC(C)=CC1C(C(=O)OCN2C(=O)C3=C(CCCC3)C2=O)C1(C)C (stereo unspecified) |  | 1.71% (inactive) |
| COc1ccc2c(c1)C13CCCC[C@@H]1C(C2)N(C)CC3 (stereo partly specified) |  | 7.6% (inactive) |
| C[N+]1(CCF)[C@@H]2CC[C@H]1CC(OC(=O)C(O)(c1ccccc1)c1ccccc1)C2 (stereo partly specified) |  | 7.34% (inactive) |
| CN1C(=O)NC(=O)C(C)(C2=CCCCC2)C1=O (stereo unspecified) |  | 8.57% (inactive) and 23.3% (inactive) |
| O=C(O)/C=C\C(=O)O |  | 2.8% (inactive) |
| CC(Cc1ccccc1)NCCn1cnc2c1c(=O)n(C)c(=O)n2C (stereo unspecified) |  | -2.49% (inactive) |
